# From PubChem BioAssay (Tox21)
# Inconclusive results are not listed. A call without a number means that no potency is given here. Unmarked numbers belong to inactive results. Calls of active or inactive are those of the source. Unless noted, the call rests on the fitted dose curve; in most records, active means well fitted curve in the direction sought with a large enough effect in the repeat runs; inconclusive means weak or mixed curves; inactive means no such curve, though single readings can be large; an effect the other way counts as inactive or inconclusive.
# What was measured:
# [1] = qHTS assay to identify small molecule antagonists of the estrogen related receptor (ERR) signaling pathway from Tox21 library - cell viability counter screen (AID 1224834); further: nearly all actives have a fitted effect of over 30% in size; further: potency means the concentration at half of the fitted maximal effect
# Method in brief: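 Multiplexed viability counter screen in ERR cells: 17.5 h compound exposure at 37 C, CellTiter-Fluor added, 30 min at 37 C/5% CO2, fluorescence read.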
# [2] = target: Luciferin 4-monooxygenase (Photinus pyralis) (UniProt P08659); assay: qHTS assay to identify small molecule inhibitors of firefly luciferase (AID 1224835); further: nearly all actives have a fitted effect of over 25% in size; further: potency means the concentration at half of the fitted maximal effect; on activity change, negative = inhibition: series mostly up to about 120 µM
# Chain of Luciferin 4-monooxygenase (Photinus pyralis) (P08659 whole entry, looked up): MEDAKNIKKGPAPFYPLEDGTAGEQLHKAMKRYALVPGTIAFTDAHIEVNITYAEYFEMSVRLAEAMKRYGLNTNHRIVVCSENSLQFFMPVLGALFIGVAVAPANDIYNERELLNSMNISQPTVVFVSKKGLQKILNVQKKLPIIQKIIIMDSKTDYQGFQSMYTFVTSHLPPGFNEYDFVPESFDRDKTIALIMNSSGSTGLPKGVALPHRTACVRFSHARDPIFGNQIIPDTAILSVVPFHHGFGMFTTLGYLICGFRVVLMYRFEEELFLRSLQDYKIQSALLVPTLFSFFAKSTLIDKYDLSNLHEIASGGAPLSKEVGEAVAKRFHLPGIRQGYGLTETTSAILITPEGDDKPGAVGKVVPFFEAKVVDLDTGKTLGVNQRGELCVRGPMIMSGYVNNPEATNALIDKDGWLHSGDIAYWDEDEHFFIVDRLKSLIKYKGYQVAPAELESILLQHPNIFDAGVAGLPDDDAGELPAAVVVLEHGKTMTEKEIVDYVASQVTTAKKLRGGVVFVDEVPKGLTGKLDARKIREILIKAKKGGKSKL
# Method in brief: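 Biochemical qHTS: compounds run as interplate titrations against purified firefly enzyme, with D-luciferin and ATP each at its KM concentration. Light output recorded by CCD imaging.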
# [3] = qHTS assay to identify small molecule agonists of the constitutive androstane receptor (CAR) signaling pathway - cell viability counter screen (AID 1224836); further: nearly all actives have a fitted effect of over 45% in size; further: potency means the concentration at half of the fitted maximal effect; on viability change, negative = cytotoxic: series mostly up to about 92 µM
# Method in brief: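 Multiplexed viability check: HepG2-CYP2B6-hCAR cells, 15-point compound dosing, 0.75 uM PK11195 final, 23 h at 37 C, CellTiter-Fluor fluorescence.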
# [4] = qHTS assay to identify small molecule antagonists of the constitutive androstane receptor (CAR) signaling pathway - cell viability counter screen (AID 1224837); further: nearly all actives have a fitted effect of over 45% in size; further: potency means the concentration at half of the fitted maximal effect; on activity change, negative = cytotoxicity: series mostly up to about 92 µM
# Method in brief: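 Read-out: CellTiter-Fluor fluorescence after 23 hr at 37 C/5% CO2. Cells: HepG2 double-stable for hCAR and CYP2B6-2.2kb. Compounds tested at 15 concentrations in the presence of CITCO, final concentration 50 nM.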
# [5] = qHTS assay to identify small molecule antagonists of the estrogen related receptor signaling pathway with the pleiotropic PPARgamma coactivator (PGC) from Tox21 10K library - cell viability counter screen (AID 1224840; active means well fitted cell-killing curve with a large enough effect in the repeat runs, not every such curve was filed as active; further: nearly all actives have a fitted effect of over 40% in size; further: potency means the concentration at half of the fitted maximal effect)
# Method in brief: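 Fluorescence read-out of CellTiter-Fluor viability reagent, added after cells had been exposed to compound in DMSO for 17.5 h at 37 C; 30 min development at 37 C/5% CO2. Cells: PGC/ERR line, 2,000/well.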
# [6] = target: Thyrotropin receptor (Homo sapiens) (UniProt P16473); assay: qHTS assay to identify small molecule agonists of the thyroid stimulating hormone receptor (TSHR) signaling pathway (AID 1224843; calls by dose curve; further: nearly all actives have a fitted effect of over 45% in size)
# Chain of Thyrotropin receptor (Homo sapiens) (P16473 whole entry, looked up): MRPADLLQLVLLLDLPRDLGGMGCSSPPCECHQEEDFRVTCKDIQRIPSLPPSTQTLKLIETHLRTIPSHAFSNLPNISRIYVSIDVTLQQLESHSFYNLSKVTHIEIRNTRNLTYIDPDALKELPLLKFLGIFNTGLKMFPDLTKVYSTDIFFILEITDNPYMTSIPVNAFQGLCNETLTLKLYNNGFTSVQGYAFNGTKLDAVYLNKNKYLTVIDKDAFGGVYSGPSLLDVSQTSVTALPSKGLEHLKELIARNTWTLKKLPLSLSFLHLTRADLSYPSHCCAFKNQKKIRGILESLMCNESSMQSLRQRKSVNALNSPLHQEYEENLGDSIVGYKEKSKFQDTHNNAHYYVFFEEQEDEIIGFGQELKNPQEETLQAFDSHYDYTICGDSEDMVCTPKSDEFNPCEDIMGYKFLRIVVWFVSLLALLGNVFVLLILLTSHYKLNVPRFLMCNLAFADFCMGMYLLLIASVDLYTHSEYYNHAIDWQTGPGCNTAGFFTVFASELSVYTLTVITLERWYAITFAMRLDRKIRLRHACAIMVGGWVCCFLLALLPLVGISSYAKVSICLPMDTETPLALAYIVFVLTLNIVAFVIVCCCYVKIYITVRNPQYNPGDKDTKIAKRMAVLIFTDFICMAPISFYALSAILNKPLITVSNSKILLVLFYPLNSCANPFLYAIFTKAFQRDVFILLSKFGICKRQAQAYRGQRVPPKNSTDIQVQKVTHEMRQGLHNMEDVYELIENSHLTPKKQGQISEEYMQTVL
# Method in brief: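 HEK293/TSHR, 800 cells/well; cpd 30 min RT; add cAMP-d2 + anti-cAMP-cryptate, 1 h RT; fluorescence read on plate reader. 15-pt titration, n=3.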
# [7] = target: Nuclear receptor subfamily 1 group I member 3 (Homo sapiens) (UniProt Q14994); assay: qHTS assay to identify small molecule antagonists of the constitutive androstane receptor (CAR) signaling pathway (AID 1224838);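 further: HepG2 cells stably expressing hCAR with CYP2B6 luciferase reporter stimulated by CITCO; nearly all actives have a fitted effect of over 40% in size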
# Chain of Nuclear receptor subfamily 1 group I member 3 (Homo sapiens) (Q14994 whole entry, looked up): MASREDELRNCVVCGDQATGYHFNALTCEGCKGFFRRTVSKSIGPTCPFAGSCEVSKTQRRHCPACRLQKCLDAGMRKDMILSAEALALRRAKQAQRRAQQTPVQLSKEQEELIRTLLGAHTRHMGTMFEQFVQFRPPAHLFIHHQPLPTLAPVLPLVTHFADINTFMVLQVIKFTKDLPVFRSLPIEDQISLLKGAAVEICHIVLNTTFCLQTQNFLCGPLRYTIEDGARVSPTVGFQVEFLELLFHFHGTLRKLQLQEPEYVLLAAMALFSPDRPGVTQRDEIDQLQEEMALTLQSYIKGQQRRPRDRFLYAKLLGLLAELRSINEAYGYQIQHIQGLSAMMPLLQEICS
# Method in brief: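 Read-out: ONE-Glo luciferase luminescence after 30 min at room temperature. HepG2-CYP2B6-hCAR double-stable cells, compounds in 15-point titration plus 50 nM CITCO final, 24 h at 37 C/5% CO2.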
# [8] = qHTS assay to identify small molecule antagonists of the estrogen related receptor signaling pathway with the pleiotropic PPARgamma coactivator (PGC) from Tox21 10K library (AID 1224841; call rule not given here; further: series mostly up to about 92 µM; actives are mostly falling curves and most rising ones were filed inactive; nearly all actives have a fitted effect of over 50% in size)
# Method in brief: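 Luminescence read-out (One-Glo luciferase reagent, 30 min at room temperature) from PGC/ERR cells exposed to DMSO-dissolved test compounds for 18 h at 37 C; cells, 2,000 per well, had been preincubated 6 h before compound transfer.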
# [9] = qHTS assay to identify small molecule agonists of the estrogen related receptor signaling pathway with the pleiotropic PPARgamma coactivator (PGC) from Tox21 10K library (AID 1224842); further: nearly all actives have a fitted effect of over 15% in size; further: potency means the concentration at half of the fitted maximal effect
# Method in brief: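 PGC/ERR reporter cell line, 2,000 cells per well, incubated 6 h at 37 C before 23 nL compound in DMSO was added. After 18 h at 37 C, One-Glo luminescence read following 30 min at room temperature.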
# [10] = target: Nuclear receptor subfamily 1 group I member 3 (Homo sapiens) (UniProt Q14994); assay: qHTS assay to identify small molecule agonists of the constitutive androstane receptor (CAR) signaling pathway (AID 1224839); further: nearly all actives have a fitted effect of over 15% in size; further: potency means the concentration at half of the fitted maximal effect;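 on activation: HepG2 cells stably carrying human CAR and a CYP2B6 luciferase reporter; series mostly up to about 92 µM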
# Method in brief: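 Using human hepatoma HepG2 cells engineered with hCAR and a CYP2B6-2.2kb reporter, 15-concentration compound series were incubated 24 h alongside PK11195 at 0.75 uM final, with luminescence quantified afterwards.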
structure (smiles),measurement,setting,value
Cl[Si](Cl)(c1ccccc1)c1ccccc1,Potency,[1],inactive
same,Potency,[2],inactive
same,Potency,[3],inactive
same,Potency,[4],inactive
same,Potency,[5],inactive
same,Potency,[6],inactive
O=c1oc2cc(O)ccc2c2oc3cc(O)ccc3c12,Potency,[1],inactive
same,Potency,[2],19.2 µM (active)
same,Potency,[3],inactive
same,Potency,[4],inactive
same,Potency,[7],inactive
same,Potency,[5],inactive
same,Potency,[8],inactive
same,Potency,[9],58.6 µM (active)
CC(C)(C)CC(C)(C)c1ccc(Nc2ccc(C(C)(C)CC(C)(C)C)cc2)cc1,"viability change, negative = cytotoxic",[1],0.525% [at 8.39 µM]
same,"activity change, negative = inhibition",[2],-2.16% [at 10.5 µM]
same,"viability change, negative = cytotoxic",[3],-0.428% [at 8.39 µM]
same,"activity change, negative = cytotoxicity",[4],7.27% [at 8.39 µM]
same,"activity, negative = inhibition",[7],33.1% [at 8.39 µM]
same,"viability change, negative = cytotoxic",[5],-0.792% [at 8.39 µM]
same,activation,[6],21.9% [at 8.39 µM]
Cc1ccc(O)c(N)c1,Potency,[1],61.2 µM (active)
same,Potency,[2],31.8 µM (active)
same,Potency,[3],inactive
same,Potency,[4],inactive
same,Potency,[5],inactive
COC(=O)c1ccccc1OC,Potency,[1],inactive
same,Potency,[2],inactive
same,Potency,[3],inactive
same,Potency,[4],inactive
same,Potency,[5],inactive
same,Potency,[8],inactive
same,Potency,[9],inactive
same,Potency,[6],inactive
C=CC(=O)Nc1cc2c(Nc3ccc(F)c(Cl)c3)ncnc2cc1OCCCN1CCOCC1,Potency,[1],23.7 µM (active)
same,Potency,[2],inactive
same,Potency,[3],13.3 µM (active)
same,Potency,[4],13.3 µM (active)
same,Potency,[10],inactive
same,Potency,[5],13.3 µM (active)
same,Potency,[8],inactive
same,Potency,[9],3.76 µM (active)
same,Potency,[6],inactive
CC(C)(C)C1CCC(=O)CC1,Potency,[1],inactive
same,Potency,[2],inactive
same,Potency,[3],inactive
same,Potency,[4],inactive
same,Potency,[5],inactive
same,Potency,[8],inactive
same,Potency,[9],inactive
same,Potency,[6],inactive
CC1=Nc2ccccc2C1(C)C,Potency,[1],inactive
same,Potency,[2],20 µM (active)
same,Potency,[3],inactive
same,Potency,[4],inactive
same,Potency,[5],inactive
same,Potency,[8],inactive
same,Potency,[9],30.7 µM (active)
same,Potency,[6],inactive
CCCCCc1ccc(Cl)cc1,Potency,[1],inactive
same,Potency,[2],inactive
same,Potency,[3],inactive
same,Potency,[4],inactive
same,Potency,[5],inactive
same,Potency,[8],inactive
same,Potency,[9],inactive
same,Potency,[6],inactive
NC(=O)c1cccc([N+](=O)[O-])c1,Potency,[1],inactive
same,Potency,[2],inactive
same,Potency,[3],inactive
same,Potency,[4],inactive
same,Potency,[5],inactive
same,Potency,[6],inactive
CCN(CC)C(=O)c1cc(S(=O)(=O)Cc2ccccc2)c(N2CCC(c3ccccc3)CC2)cc1N(CC)CCN(C)C,Potency,[1],19.1 µM (active)
same,Potency,[2],inactive
same,Potency,[3],21.4 µM (active)
same,Potency,[4],24.1 µM (active)
same,Potency,[10],inactive
same,Potency,[5],21.4 µM (active)
same,Potency,[9],inactive
C[Si](Cl)(c1ccccc1)c1ccccc1,Potency,[1],inactive
same,Potency,[2],inactive
same,Potency,[3],inactive
same,Potency,[4],inactive
same,Potency,[7],inactive
same,Potency,[5],inactive
same,Potency,[8],inactive
same,Potency,[9],inactive
same,Potency,[6],inactive
CCOc1ccc2ccccc2c1C(=O)N[C@@H]1C(=O)N2[C@@H]1SC(C)(C)[C@@H]2C(=O)O,Potency,[1],inactive
same,Potency,[2],inactive
same,Potency,[3],inactive
same,Potency,[4],inactive
same,Potency,[5],inactive
same,Potency,[8],inactive
same,Potency,[9],inactive
same,Potency,[6],inactive
O=C(O)Cc1ccccc1Nc1c(Cl)cccc1Cl,Potency,[1],inactive
same,Potency,[2],inactive
same,Potency,[3],inactive
same,Potency,[4],inactive
same,Potency,[7],inactive
same,Potency,[5],inactive
same,Potency,[6],inactive
Cc1cccc(C)c1NC(=O)c1ccc(N)cc1,Potency,[1],inactive
same,Potency,[2],inactive
same,Potency,[3],inactive
same,Potency,[4],inactive
same,Potency,[5],inactive
same,Potency,[8],inactive
same,Potency,[9],inactive
same,Potency,[6],inactive
CC(=O)Oc1cc2c(s1)CCN(C(C(=O)C1CC1)c1ccccc1F)C2 (configuration not stated),Potency,[1],inactive
same,Potency,[2],inactive
same,Potency,[3],inactive
same,Potency,[4],inactive
same,Potency,[5],inactive
same,Potency,[8],inactive
same,Potency,[9],inactive
same,Potency,[6],inactive
CC(C)CCOC(=O)/C=C/c1ccccc1,Potency,[1],inactive
same,Potency,[2],8 µM (active)
same,Potency,[3],inactive
same,Potency,[4],inactive
same,Potency,[7],inactive
same,Potency,[5],inactive
same,Potency,[6],inactive
CN(C)C(=O)COC(=O)Cc1ccc(OC(=O)c2ccc(N=C(N)N)cc2)cc1,Potency,[1],inactive
same,Potency,[2],inactive
same,Potency,[3],inactive
same,Potency,[4],inactive
same,Potency,[5],inactive
same,Potency,[8],inactive
same,Potency,[9],inactive
same,Potency,[6],inactive
O=C1C(c2[nH]c3ccc(S(=O)(=O)O)cc3c2O)=Nc2ccc(S(=O)(=O)O)cc21,Potency,[1],inactive
same,Potency,[2],31.7 µM (active)
same,Potency,[3],inactive
same,Potency,[4],inactive
same,Potency,[5],inactive
same,Potency,[9],inactive
COc1cc(S(=O)(=O)O)c(C)cc1N=Nc1c(O)ccc2cc(S(=O)(=O)O)ccc12,Potency,[1],27.3 µM (active)
same,Potency,[2],63.3 µM (active)
same,Potency,[3],30.6 µM (active)
same,Potency,[4],27.3 µM (active)
same,Potency,[10],inactive
same,Potency,[5],27.3 µM (active)
same,Potency,[9],inactive
same,Potency,[6],inactive
O=C1NC(=O)[C@@H]2CC=CC[C@H]12,Potency,[1],inactive
same,Potency,[3],inactive
same,Potency,[4],inactive
same,Potency,[7],inactive
same,Potency,[10],inactive
same,Potency,[5],inactive
same,Potency,[6],inactive
O=S(=O)(O)c1ccc(N=Nc2c(O)ccc3ccccc23)cc1,Potency,[1],27.3 µM (active)
same,Potency,[2],35.6 µM (active)
same,Potency,[4],30.6 µM (active)
same,Potency,[7],inactive
same,Potency,[10],inactive
same,Potency,[5],48.6 µM (active)
CNC(=O)c1ccccc1Sc1ccc2c(/C=C/c3ccccn3)n[nH]c2c1,Potency,[1],26.6 µM (active)
same,Potency,[2],0.871 µM (active)
same,Potency,[3],inactive
same,Potency,[7],inactive
same,Potency,[10],1.06 µM (active)
same,Potency,[6],inactive
O=S(=O)(O)c1ccccc1/C=C/c1ccc(-c2ccc(/C=C/c3ccccc3S(=O)(=O)O)cc2)cc1,Potency,[1],inactive
same,Potency,[2],57.2 µM (active)
same,Potency,[7],inactive
same,Potency,[10],inactive
same,Potency,[5],inactive
same,Potency,[8],inactive
same,Potency,[9],inactive
same,Potency,[6],inactive
Cc1nc2n(c(=O)c1CCN1CCC(c3noc4cc(F)ccc34)CC1)CCCC2,Potency,[1],inactive
same,Potency,[2],inactive
same,Potency,[3],inactive
same,Potency,[4],inactive
same,Potency,[5],inactive
same,Potency,[6],inactive
